TDP1 cell CPT = growth inhibition of DT40 Tdp1-/-;hTDP1 cells with camptothecin (screen for TDP1 inhibitors) | chicken DT40 Tdp1-/-;hTDP1 cells + 20 nM CPT, ATP luminescence, 48 h | Potency, µM (highest dose often 46.2 µM), for inactives: at the top dose activity change, negative = growth inhibition, usual class: inhibitors | actives 12% (n = 420,000); note: potency is the fitted concentration of half-maximal effect; nearly all actives have a fitted effect of over 55% in size
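Chicken DT40 Tdp1-/- cells stably complemented with human TDP1 were seeded at 400 cells/well in medium containing 20 nM camptothecin, exposed to pin-transferred compounds, and grown at 37 °C for at least 48 hr. Viability was read as ATP luminescence.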
12-LOX inh = inhibitors of human 12S-lipoxygenase ALOX12 | purified 12hLO, xylenol orange hydroperoxide absorbance | Potency, µM (top dose mostly 108 µM), inactives show at the top dose activity change, negative = inhibition, usual class: inhibitors | actives 1.1% (n = 580,000) | AID 1671190; note: potency is the fitted concentration of half-maximal effect
Target sequence (P18054 whole entry, looked up): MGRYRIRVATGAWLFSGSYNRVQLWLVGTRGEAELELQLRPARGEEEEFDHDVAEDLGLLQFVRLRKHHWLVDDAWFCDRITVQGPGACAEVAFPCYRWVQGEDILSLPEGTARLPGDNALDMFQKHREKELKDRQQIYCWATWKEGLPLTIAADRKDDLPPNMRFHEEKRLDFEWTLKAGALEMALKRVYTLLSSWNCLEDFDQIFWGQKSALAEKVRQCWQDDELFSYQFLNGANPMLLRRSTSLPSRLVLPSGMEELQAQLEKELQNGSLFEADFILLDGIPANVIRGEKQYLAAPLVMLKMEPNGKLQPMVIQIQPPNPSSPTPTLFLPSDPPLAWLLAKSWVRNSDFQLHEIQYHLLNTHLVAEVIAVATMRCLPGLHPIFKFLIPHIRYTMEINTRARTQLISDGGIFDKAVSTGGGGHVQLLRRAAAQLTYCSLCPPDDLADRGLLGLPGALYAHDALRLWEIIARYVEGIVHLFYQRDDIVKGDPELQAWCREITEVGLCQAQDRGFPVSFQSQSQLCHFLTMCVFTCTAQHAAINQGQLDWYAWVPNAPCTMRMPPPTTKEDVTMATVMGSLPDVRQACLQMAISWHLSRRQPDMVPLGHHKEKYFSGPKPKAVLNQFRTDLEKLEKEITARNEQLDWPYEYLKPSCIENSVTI
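Hydroperoxide product was detected by ferrous iron/xylenol orange as the 573 to 405 nm absorbance ratio. Arachidonic acid at 40 uM (final) was turned over for 30 min at room temperature by 150 nM human 12hLO, pH 7.0 Hepes buffer, after 15 min compound preincubation.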
HT1080 IDH1KD tx = kills HT-1080 cells with IDH1 knockdown; HT-1080 IDH1 knockdown viability, ATP luminescence, 48 h; Potency, µM (doses to about 46.1 µM), for inactives: top-dose activity, negative = toxicity, hits mostly cytotoxic; actives 2% (n = 360,000);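 note: potency is the fitted concentration of half-maximal effect; 0% = DMSO wells and -100% = cell-free medium wells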
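Viability of IDH1-knockdown HT-1080 fibrosarcoma cells was assessed by CellTiter-Glo after 48 h at 37 °C with titrated compound; concentration-effect curves were classified by fit quality and response size.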
IL-1B inflam inh = inflammasome signaling inhibition, IL-1 beta readout; actives 4.7% (n = 360,000); THP-1 LPS/ATP IL-1B secretion, AlphaLISA, 16 h; active compounds read low; activity change, % at 57.5 µM; in the data active = activity change below about -50%; inconclusive = mostly about -30% to -49%
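THP-1 cells pretreated 1 hr with compounds (up to 57.5 uM final), then stimulated with LPS (250 ng/mL final) plus ATP (1.25 mM final); secreted IL-1B measured by AlphaLISA after 16 hr, decreased signal indicating inhibition.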
DT40 TDP1 no CPT = qHTS for Inhibitors of human tyrosyl-DNA phosphodiesterase 1 (TDP1): qHTS in cells in absence of CPT. actives 15% (n = 420,000). AID 686978, 2013. Potency, µM (series often up to 46.2 µM), without a hit: at the highest dose activity change, negative = growth inhibition, usual class: inhibitors. DT40 Tdp1-/- hTDP1 cells, no CPT, ATP luminescence, 48 h; note: potency is the fitted concentration of half-maximal effect; nearly all actives have a fitted effect of over 55% in size
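Camptothecin absent (DMSO only). Human TDP1-complemented DT40 knockout cells, 400 cells/well, 37 °C for minimum 48 hr; ATP measured via CellTiter-Glo, 30 min dark incubation, luminescence.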
HT1080NT lethal = kills 2HG-producing HT-1080-NT fibrosarcoma cells; HT-1080-NT fibrosarcoma viability, CellTiter-Glo ATP luminescence, 48 h; Potency, µM (titrated, usually from 46.1 µM), for inactives: at the top dose activity, negative = less viability, most hits filed as cytotoxic; actives 1.6% (n = 360,000);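 note: NT is the 2HG producing partner of a matched IDH1 knockdown line; potency is the fitted concentration of half-maximal effect; 0% = DMSO-treated cells and -100% = media-only wells without cells; nearly all actives have a fitted effect of over 55% in size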
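Fibrosarcoma NT cells, 750 per well in 5% FBS RPMI, were exposed to compound for 48 hours. Viability: CellTiter-Glo luminescence.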
* = called active by the depositor; u = inconclusive; x = not tested or not shown; [ ] = dose if it differs, or a comment. Only a selection was taken, and hits are over-represented in it overall. Unless noted, calls come from the whole dose curve; as a rule, active = well fitted curve in the direction sought with a large enough effect; inconclusive = small, poorly fitted or top-dose-only effect, or another doubt; inactive = no such curve, though single readings can be large; an effect the other way counts as inactive or inconclusive. Unless noted, % is set by controls: 0 for no effect and ±100 for the full control effect.

SMILES	TDP1 cell CPT	12-LOX inh	HT1080 IDH1KD tx	IL-1B inflam inh	DT40 TDP1 no CPT	HT1080NT lethal
Cc1ccccc1C(=O)N(Cc1nc2ccccc2c(=O)[nH]1)C1CCCC1	u	-2%	u	-3	u	u
CC(=O)c1c(N2CCCC2)nc(=S)n(-c2ccccc2)c1C	12µM*	-8%	-5%	-4	8.2µM*	14%
Nc1cc(S(=O)(=O)N2CCCCC2)ccc1Oc1ccccc1	u	-5%	u	4	10µM*	-2%
Cc1ccc(CNC(=O)Cn2cc(C(=O)c3ccc(Cl)cc3)c(=O)c3ccc(C)nc32)cc1	16µM*	-10%	x	x	16µM*	x
CN(Cc1ccccc1)C(=O)COC(=O)C12CC3CC(CC(Br)(C3)C1)C2	26µM*	1%	-4%	-2	u	2%
CCc1ccc(N2C(=O)C(Cl)=C(Nc3ccc(C(=O)N4CCCC4)cc3)C2=O)cc1	-28%	x	-26%	-92*	-6%	-4%[9.24 µM]
O=C(c1cc(S(=O)(=O)N2CCC3(CC2)OCCO3)ccc1F)N1CCCCC1	-7%	5%	0%	-60*	13%	-1%
CC1CCN(c2ncnc3c2c(-c2ccccc2)cn3-c2ccc(Br)cc2)CC1	0%	-18%	x	x	14%	x
COc1ccc(C(=O)N2CCCC(c3nc(-c4cccnc4)no3)CCNC(=O)CC2)cn1 (configuration not stated)	x	60%	x	x	x	x
S=c1[nH]nc(C2CCCCC2)n1/N=C/c1cccc(Cl)c1Cl	u	u	-1%	-61*	23µM*	28%
CSc1ccccc1NC(=S)NCc1ccc(Cl)cc1	-2%	14%	-4%	8	-1%	11%
COc1cccc(C2CC(=O)Nc3cc(OC)c(OC)c(OC)c32)c1OC (configuration not stated)	u	154%	2%	10	u	4%
C=CCNC(=S)NNC(=O)c1ccc(OCC)cc1	u	2%	1%	3	21µM*	1%
Cc1cnc(CC2CCNC2)n1C(C)C (configuration not stated)	x	35%	x	x	x	x
O=C(Cc1cccs1)N(Cc1ccc2[nH]ccc2c1)C1CC1	x	-2%	x	x	x	x
CC(C(=O)O)N1CC2(CCC1=O)CCN(C(=O)CN1CCCC1)CC2 (configuration not stated)	x	9%	x	x	x	x
CC(C)C(=O)c1cn(CC(=O)NCc2ccco2)c2ccccc12	u	0%	13%	19	-17%	6%
Cc1ccc(-c2nc3ccccc3[nH]2)cc1NC(=S)NC(=O)c1ccccc1Br	u	9%	-15%	-56*	15µM*	-5%
CCOC(=O)Nc1nc(-c2ccc(Cl)cc2Cl)cs1	u	-30%	22%	-29	10µM*	30%
COc1cccc(NC(=O)c2sc3nc(C)c(C(=O)Nc4ccc(C)cc4C)c(-c4ccc(C)o4)c3c2N)c1	10µM*	-7%	x	x	6.5µM*	x
CC(C)CN1CC2(CCN(C(=O)Cc3c[nH]c(=O)n(C)c3=O)CC2)CC1=O	x	14%	x	x	x	x
COc1ccccc1N(C)S(=O)(=O)c1ccc(C(=O)Nc2cccc(S(=O)(=O)N3CCOCC3)c2)cc1	u	20%	u	-9	10µM*	-14%
COc1ccc(-c2cc(N3CCCC(NC(=O)Cc4ccsc4)C3)n[nH]2)cc1 (configuration not stated)	x	47%	x	x	x	x
COc1ccc(Cl)cc1S(=O)(=O)N1CCN(C(=O)c2cc(-c3ccc(Br)cc3)n[nH]2)CC1	12µM*	-15%	x	x	9.2µM*	x
O=C(Nc1cc(Cl)ccc1-n1cncn1)c1cc(S(=O)(=O)N2CCOCC2)ccc1F	-28%	497%	-1%	-7	-5%	0%
SMILES	TDP1 cell CPT	12-LOX inh	HT1080 IDH1KD tx	IL-1B inflam inh	DT40 TDP1 no CPT	HT1080NT lethal
C[C@@H]1[C@@H](Sc2ccccc2)CC(=O)O[C@@H]1c1ccc(-c2ccccc2)cc1	8.2µM*	-9%	u	-102*	7.3µM*	u
O=C(COC(=O)c1cc(S(=O)(=O)N2CCCCC2)ccc1N1CCOCC1)NCCc1ccc(F)cc1	-22%	-1%	2%	-4	10µM*	-2%
Brc1c(OCCOCCn2cncn2)ccc2ccccc12	u	0%	0%	-2	26µM*	-11%
Cc1cccc(NC(=O)[C@H](Cc2ccccc2)NC(=O)OCc2ccccc2)c1	-17%	8%	-3%	0	u	-5%
O=C(c1ccccn1)N1CC[C@@H]2[C@@H](CCC(=O)N2CCc2cnc[nH]2)C1	x	-5%	x	x	x	x
O=C(NCCC1=CCCCC1)c1ccc2c(c1)N(Cc1ccc(F)cc1)C(=O)c1ccccc1S2(=O)=O	21µM*	-18%	x	x	7.3µM*	x
O=C1CCN(S(=O)(=O)c2ccccc2)CCCN(C2CCCCCC2)CCN1	x	12%	x	x	x	x
O=C(N[C@H](Cc1ccccc1)C(=O)NCc1ccccn1)[C@H]1O[C@@H](n2ccc(=O)[nH]c2=O)[C@H](O)[C@@H]1O	x	15%	x	x	x	x
CCOc1ccc(C2NC(=O)NC(C)=C2C(=O)OCc2ccccc2)cc1 (configuration not stated)	-29%	23%	u	u	u	u
COc1ccc(OC)c(NCc2cccn2-c2nnc(N3CCC(C)CC3)s2)c1	2.9µM*	-18%	x	x	2.6µM*	x
CCOc1ccc(CCNC(=O)CCc2c(C)nc3cc(-c4ccccc4OC)nn3c2C)cc1	u	u	x	x	15µM*	x
CCOC(=O)[C@]12CCC=C1N(Cc1ccccc1)C(=O)[C@H](CC(=O)N1CCCCC1)C2	21µM*	-1%	13%	7	u	16%
COCCCNCc1cc(C)n(-c2cc(S(=O)(=O)N3CCOCC3)ccc2N2CCCC2)c1C	u	209%	-1%	-21	u	-1%
CCc1ccc(C(=O)c2cn(CC(=O)Nc3cc(C)ccc3C)c3nc(C)ccc3c2=O)cc1	-13%	u	x	x	-13%	x
O=C(N/N=C/c1ccccc1O)C1CC(=O)N(c2ccc(Cl)cc2)C1 (configuration not stated)	7.3µM*	9%	3.3µM*	178	3.7µM*	u
Fc1ccc(F)c(CNc2ncnc3cc(Cl)ccc23)c1	15µM*	3%	u	u	15µM*	u
